Screens from PubChem.
KCNQ2 block: KCNQ2 (rat) channel inhibition. O88943. B-score at 10 µM. CHO-K1 KCNQ2, FluxOR thallium flux, 20 min; stronger effect = lower value. AID 2156. actives 1.1% (n = 310,000);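 active means fluorescence ratio B-score at most minus 3 library SDs, with starting brightness B-score within 2 library SDs, cut at about -5.5 in these data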
KCNQ2 enhance: potentiators of rat KCNQ2 potassium channel; CHO-K1 KCNQ2, FluxOR thallium flux fluorescence; stronger effect = higher value; actives 0.54% (n = 310,000); O88943; B-score at 10 µM;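 active means fluorescence ratio B-score at least 3 SD of library B-scores, with initial fluorescence B-score within 3 of them, cut at about 5.3 in these data; same plate scores as AID 2156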;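 further: B-score of peak minus minimum over baseline fluorescence ratio after K+ and Tl+ stimulus; positive B-score means potentiation of KCNQ2 with more thallium influx and brighter signal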
Kir21 conf inh: confirmation of mouse Kir2.1 potassium channel inhibitors; AID 2032; Tl flux remaining, % of negative control (stronger effect = lower value), % at 10 µM; shares compounds with KCNQ2 enhance; actives 41% (n = 2,300); Kir2.1-expressing cells, FluxOR thallium flux fluorescence; stronger effect = lower value;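 active means Primary-screen hit whose thallium flux fell at least 3 control SD below untreated wells in both duplicates, with normal baseline fluorescence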
HEK293 Tl flux: parental HEK293 activity in Kir2.1 inhibitor counter-screen. shares compounds with KCNQ2 enhance. parental HEK293 cells, FluxOR thallium flux fluorescence; 0% = unstimulated blank wells. FluxOR signal as % of negative control (100 = no effect), % at 10 µM. actives 19% (n = 2,300). AID 2105;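 active means dye signal at least 3 control SD above or below untreated wells in both duplicates, raw fluorescence within 3, either direction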;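 further: percent is based on the flux ratio of peak minus minimum fluorescence over baseline F0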
CHO-K1 Tl ctr: parental CHO-K1 activity in KCNQ2 potentiator counter-screen; shares compounds with KCNQ2 enhance; parental CHO-K1 cells, FluxOR thallium flux fluorescence; zero = vehicle mean+3SD, 100% = vehicle-minus-blank window; activity increase over 3SD of controls, % at 10 µM; actives 43% (n = 1,200); AID 2282;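 active means signal rise of at least 3 SD above the untreated control mean, in both duplicate wells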;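 further: counter screen of KCNQ2 potentiator hits so any rise reflects channel-independent effects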
KCNQ1 pot spec: human KCNQ1 counter-target activity of KCNQ2 potentiators. shares compounds with KCNQ2 enhance. actives 28% (n = 1,200). activation over 3SD threshold, % at 10 µM. CHO KCNQ1 stable, FluxOR thallium flux fluorescence; beyond 3SD, as % of vehicle-control signal. AID 2283;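 active means fluorescence ratio rise of at least 3 SD of vehicle wells above their mean, in both replicate wells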
Target sequence (P51787 whole entry, looked up): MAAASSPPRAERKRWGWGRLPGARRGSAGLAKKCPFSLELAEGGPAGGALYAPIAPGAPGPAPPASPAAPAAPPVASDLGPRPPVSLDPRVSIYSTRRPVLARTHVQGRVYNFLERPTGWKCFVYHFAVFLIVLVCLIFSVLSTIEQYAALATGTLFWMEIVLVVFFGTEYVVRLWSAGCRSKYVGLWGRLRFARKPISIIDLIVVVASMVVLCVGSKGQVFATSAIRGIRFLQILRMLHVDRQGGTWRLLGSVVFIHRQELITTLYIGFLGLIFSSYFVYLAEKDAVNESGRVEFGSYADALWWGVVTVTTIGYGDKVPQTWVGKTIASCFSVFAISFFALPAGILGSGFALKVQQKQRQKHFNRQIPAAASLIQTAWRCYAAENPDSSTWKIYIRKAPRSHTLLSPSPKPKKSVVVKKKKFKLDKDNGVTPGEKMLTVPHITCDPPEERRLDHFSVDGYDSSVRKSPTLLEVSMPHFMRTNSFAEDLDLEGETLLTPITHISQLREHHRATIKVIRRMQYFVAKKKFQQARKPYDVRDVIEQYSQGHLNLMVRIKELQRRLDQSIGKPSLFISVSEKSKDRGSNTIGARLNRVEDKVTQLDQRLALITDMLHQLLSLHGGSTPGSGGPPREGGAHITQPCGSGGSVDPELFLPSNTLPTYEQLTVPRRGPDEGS
KCNQ2 pot conf: rat KCNQ2 channel potentiator confirmation. shares compounds with KCNQ2 enhance. CHO-KCNQ2 cells, FluxOR thallium flux fluorescence. potentiation, less the hit threshold, % at 10 µM. actives 68% (n = 1,200);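 active means fluorescence ratio rising 3 SD or more over the vehicle control mean in both replicates, plus primary screen hit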;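 further: peak minus minimum thallium fluorescence divided by baseline after K/Tl stimulus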
Kir21 spec: selectivity of KCNQ2 potentiators: effect on mouse Kir2.1. shares compounds with KCNQ2 enhance. HEK293 Kir2.1, FluxOR thallium flux fluorescence. activity over 3SD threshold, % at 10 µM. actives 2% (n = 1,200). AID 2345;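 active means fluorescence ratio rise of at least 3 SD above the vehicle-control mean, seen in both replicates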
KCNQ2 W236L pot: rat KCNQ2 W236L mutant potentiation by KCNQ2 potentiators; current increase over 3SD of negative controls (%), stronger effect = higher value, % at 25 µM; actives 10% (n = 940); CHO KCNQ2-W236L, automated patch clamp current; shares compounds with KCNQ2 enhance;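 active means current increase at least 3 SD of the untreated controls above them in both duplicate recordings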
Hits are given with their value; . = inactive; / = no result shown. Rows were chosen to be rich in hits. Some 1.6% of all compounds tested hit in one or more screens of this group.

SMILES	KCNQ2 block	KCNQ2 enhance	Kir21 conf inh	HEK293 Tl flux	CHO-K1 Tl ctr	KCNQ1 pot spec	KCNQ2 pot conf	Kir21 spec	KCNQ2 W236L pot
CC(C)CC(C)NC(=O)c1ccc(C(F)(F)F)cc1 (stereo unspecified)	.	.	/	/	/	/	/	/	/
COc1ccc(CCNC(=O)c2ccc(NS(=O)(=O)c3c(C)noc3C)cc2)cc1OC	.	.	/	/	/	/	/	/	/
Cc1nc2ccc(C(=O)N3CCN(Cc4ccccc4)CC3)cc2[nH]1	.	/	/	/	/	/	/	/	/
CC(O)CNCCCOc1cccc(Oc2ccccc2)c1 (stereo unspecified)	.	.	14%	.	/	/	/	/	/
COc1ccc(CNC(=O)C(c2ccco2)N(Cc2cccs2)C(=O)Cc2cccs2)cc1 (stereo unspecified)	.	.	/	/	/	/	/	/	/
COc1cc(CNC2CCCC2)cc(Cl)c1OCc1ccccc1Cl	.	/	31%	.	/	/	/	/	/
NS(=O)(=O)c1cccc(NC(=O)C(Cc2ccccc2)NC(=O)c2ccccc2)c1 (stereo unspecified)	.	/	/	/	/	/	/	/	/
COc1cc2cc(C(=O)Nc3ccc4c(c3)OCCO4)[nH]c2cc1OC	.	.	/	/	/	/	/	/	/
COC(=O)c1ccc(CN(c2ccc(C(=O)O)c(O)c2)S(=O)(=O)c2ccc(Cl)c([N+](=O)[O-])c2)cc1	.	/	/	/	/	/	/	/	/
COc1cc(C(=O)NNc2nc3cc4c(cc3s2)OCO4)cc(OC)c1OC	.	12	.	.	.	.	.	.	/
Cc1ccc(NC(=O)C2CC3CCC2C3)c(Br)c1 (stereo unspecified)	.	13.7	.	.	16.9	.	32.0	.	.
O=C(Nc1ccnn1C1CCN(Cc2cc3ccccc3[nH]2)CC1)C1CCOC1 (stereo unspecified)	.	5.7	.	.	.	1.5	42	.	.
CC12CCC(=O)N1C(C(=O)Nc1nc3ccc(S(C)(=O)=O)cc3s1)CS2 (stereo unspecified)	.	.	/	/	/	/	/	/	/
COc1ccc(C[C@H]2CN3C(=NC[C@@H]3C(C)C)N2CCNC(=O)c2ccc(C)c(Br)c2)cc1	.	/	49%	.	/	/	/	/	/
Cc1ccc(C)c(CSCc2nc3ccccc3[nH]2)c1	.	/	74%	.	/	/	/	/	/
CS(=O)(=O)c1ccc(CNC(=O)C2(C(F)(F)F)C/C(=C\Cc3ccccc3)CCCO2)cc1 (stereo unspecified)	.	/	/	/	/	/	/	/	/
C=CCn1c(NS(=O)(=O)c2ccccc2)c(S(=O)(=O)c2ccc(C)cc2)c2nc3ccccc3nc21	.	/	/	/	/	/	/	/	/
N#Cc1c(Cl)cccc1Oc1ccc(S(=O)(=O)Nc2ccccc2)cc1	.	.	/	/	/	/	/	/	/
Cc1cc(C)cc(NC(=O)/C=C/c2ccc([N+](=O)[O-])s2)c1	.	/	/	/	/	/	/	/	/
O=C1CC(C(=O)Nc2ccccc2)S/C(=N\NC(=O)c2ccccc2Cl)N1 (stereo unspecified)	.	.	/	/	/	/	/	/	/
Cc1nn(CC(=O)NCCCN2CCCC2)c(=O)c2nn(-c3ccccc3)c(C)c12	.	.	/	/	/	/	/	/	/
O=C(O)c1ccccc1/C=N/Nc1nc(N2CCCCC2)nc(N2CCCCC2)n1	.	/	/	/	/	/	/	/	/
COc1ccc(S(=O)(=O)NCC2CCC(C(=O)O)CC2)cc1 (stereo unspecified)	.	/	/	/	/	/	/	/	/
Cc1nn(-c2ccccc2)c(Cl)c1/C=C1\SC(=S)NC1=O	.	13	.	412%	.	.	215	.	.
COc1ccc(Cl)cc1NS(=O)(=O)c1ccc(OC)c(OC)c1	.	/	51.0%	139.5%	/	/	/	/	/
SMILES	KCNQ2 block	KCNQ2 enhance	Kir21 conf inh	HEK293 Tl flux	CHO-K1 Tl ctr	KCNQ1 pot spec	KCNQ2 pot conf	Kir21 spec	KCNQ2 W236L pot
CC(c1ccco1)N(C(=O)CSc1ccc(Br)cc1)c1ccccn1 (stereo unspecified)	.	/	69.0%	.	/	/	/	/	/
CC(Sc1nnc(Nc2ccccc2)s1)C(=O)NC1CCCc2ccccc21 (stereo unspecified)	.	/	/	/	/	/	/	/	/
COc1cccc(CC2(CO)CCCN(Cc3sc(N4CCCC4)nc3Cl)C2)c1 (stereo unspecified)	.	/	/	/	/	/	/	/	/
Cc1cccc(CSC2=NCCN2S(=O)(=O)c2ccc(F)cc2)c1	.	/	/	/	/	/	/	/	/
COC(=O)CN(c1nc(C)cc(OC)n1)S(=O)(=O)c1ccc(C)cc1	.	.	/	/	/	/	/	/	/
CC(C)(C)c1ccc(-c2nc(-c3ccncc3)no2)cc1	.	7	.	.	54.1	.	45.5	.	.
O=C(Cn1c(CO)nc2ccccc21)Nc1ccccc1Cl	.	.	.	.	/	/	/	/	/
CC(=O)N1CCc2c(sc3c2c(=O)n(Cc2ccccc2)c(=O)n3CC(=O)NCC2CCCO2)C1 (stereo unspecified)	.	/	/	/	/	/	/	/	/
CC1CN(C(=O)CCC(=O)NCCCN2CCN(Cc3ccccc3)CC2)c2cc(Cl)ccc2O1 (stereo unspecified)	.	/	61.0%	.	/	/	/	/	/
Cc1cc(S(=O)(=O)NCc2ccco2)c(C)cc1Cl	.	/	/	/	/	/	/	/	/
O=C(CN1CCN(c2ccc(Cl)cc2)CC1)Nc1cccc(F)c1	.	/	/	/	/	/	/	/	/
CC1=C(C(N)=O)C(c2cccs2)n2nc(-c3cccc(Cl)c3)nc2N1 (stereo unspecified)	.	5.8	.	.	53	.	.	.	0.9%
COc1ccc2oc(C(=O)OCC(=O)N(C)CC(=O)Nc3ccc(C)cc3)c(C)c2c1	.	7.4	.	.	31.6	.	.	.	/
CNC[C@H](CC1CCCCC1)NC[C@H](Cc1ccccc1)NCCC12CC3CC(CC(C3)C1)C2	.	.	.	.	/	/	/	/	/
COc1ccc(/C=C2\SC(=S)NC2=O)cc1OS(=O)(=O)c1ccc(NC(C)=O)cc1	.	/	/	/	/	/	/	/	/
COc1ccc(CCNC(=O)c2nn(C)c3c2CS(=O)(=O)c2ccccc2-3)cc1OC	.	.	/	/	/	/	/	/	/
COc1ccc(S(=O)(=O)NNC(=O)Nc2ccc(F)cc2F)c(OC)c1	.	.	/	/	/	/	/	/	/
COc1ccc2c(c1)nc(SCC(O)c1ccccc1)n2C (stereo unspecified)	.	.	/	/	/	/	/	/	/
